# Screening results deposited in PubChem by National Center for Advancing Translational Sciences (NCATS).
# Sampled rows, rich in hits. Any-hit rate of the full collection: about 9.2%.
# FLuc modulator: qHTS profiling assay for firefly luciferase inhibitor/activator using purifed enzyme and Km concentrations of substrates (counterscreen for miR-21 project); purified FLuc, Km substrates, luminescence inhibition; Potency, µM (doses to about 57.5 µM), for inactives: at the highest dose activity change, negative = inhibition, usual class: inhibitors; actives 6.9% (n = 360,000);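 also: plate controls were vehicle for no effect and reference inhibitor for full effect; nearly all actives have a fitted effect of over 55% in size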
# Target sequence (P08659 whole entry, looked up): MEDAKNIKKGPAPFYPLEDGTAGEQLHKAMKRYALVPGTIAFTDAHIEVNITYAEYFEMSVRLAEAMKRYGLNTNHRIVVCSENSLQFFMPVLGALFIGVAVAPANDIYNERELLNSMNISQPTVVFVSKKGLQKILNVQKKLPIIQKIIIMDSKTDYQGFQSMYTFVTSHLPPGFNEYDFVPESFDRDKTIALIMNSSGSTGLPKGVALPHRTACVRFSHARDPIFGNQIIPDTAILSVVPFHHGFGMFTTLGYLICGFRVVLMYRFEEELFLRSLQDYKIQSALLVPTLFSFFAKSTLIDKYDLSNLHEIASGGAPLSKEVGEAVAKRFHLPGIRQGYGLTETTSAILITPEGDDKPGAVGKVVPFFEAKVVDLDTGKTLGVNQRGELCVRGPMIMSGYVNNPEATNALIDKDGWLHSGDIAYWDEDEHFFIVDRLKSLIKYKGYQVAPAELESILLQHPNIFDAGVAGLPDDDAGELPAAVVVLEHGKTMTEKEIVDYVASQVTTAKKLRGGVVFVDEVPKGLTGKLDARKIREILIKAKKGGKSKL
#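 Biochemical qHTS of compounds, final roughly 60 µM downward over six points, against 10 nM purified firefly luciferase using Km concentrations of substrates (10 uM D-luciferin, 10 uM ATP) in Tris acetate pH 7.5 buffer; luminescence output.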
# ELG1 genotoxic: qHTS screen for small molecules that induce genotoxicity in human embryonic kidney (HEK293T) cells expressing luciferase-tagged ELG1; Potency, µM (highest dose often 46 µM), for inactives: at the highest dose activity change, positive = activation, actives largely listed as activators; actives 1.3% (n = 330,000); HEK293T ELG1-luciferase reporter, luminescence, 16 h; also: % of control where 0% means no effect; nearly all actives have a fitted effect of over 60% in size
#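 Cells (2,000/well) expressing the ELG1-luciferase fusion are dosed by pin tool and kept 16 hr at 37 °C, 5% CO2. Signal comes from ONE-Glo luciferase reagent after 30 min at room temperature.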
# SMN2 splice up: qHTS Assay for Enhancers of SMN2 Splice Variant Expression; actives 2.8% (n = 210,000); HEK293 SMN2-luciferase splicing reporter, luminescence, 30-36 h; Potency, µM (series often up to 46.1 µM), for inactives: top-dose activity change, positive = activation, hits mostly activators; also: % of control where 0% means no effect; nearly all actives have a fitted effect of over 55% in size
#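 HEK293 cells carry an SMN2 minigene-luciferase reporter in which exon 7 inclusion puts luciferase in frame. Cells were seeded at 2000 cells/well, attached for 10-12 hours, then exposed to compounds for 30-36 hours at 37C before ONE-Glo luminescence.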
# NPC1 prom act: qHTS Assay for NPC1 Promoter Activators. Huh7 NPC1 promoter luciferase reporter, 24 h. Potency, µM (series often up to 9.22 µM), inactives show at the highest dose activation, usual class: activators. actives 2.4% (n = 320,000). AID 485313, 2010; also: % of control where 0% means no effect; nearly all actives have a fitted effect of over 60% in size
#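 Stable NPC1-promoter luciferase Huh7 line; cpd (DMSO) 24 h, 37 °C, 5% CO2; Amplite luciferase reagent 10 min RT; luminescence readout. qHTS format.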
# ELG1 DNA repair: qHTS screen for small molecules that inhibit ELG1-dependent DNA repair in human embryonic kidney (HEK293T) cells expressing luciferase-tagged ELG1 | HEK293T ELG1-luciferase reporter, luminescence, 16 h; DNA damage induced by 5-fluorouridine | Potency, µM (highest dose often 46.1 µM), for the others: top-dose activity change, negative = inhibition, most hits filed as inhibitors | actives 2.3% (n = 330,000) | AID 504467, 2011; also: % is scaled to controls: 0 for no effect and ±100 for the full control effect; nearly all actives have a fitted effect of over 55% in size
#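 Quantitative HTS, concentration-response format. 2,000 cells/well co-treated with 5-fluorouridine and compound, 16 hr in 5% CO2 at 37 °C; ONE-Glo luminescence read after 30 min.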
# Rab9 promoter act: qHTS Assay for Rab9 Promoter Activators | AID 485297, 2010 | Huh7 Rab9 promoter-luciferase reporter, luminescence, 24 h | actives 2.8% (n = 320,000) | Potency, µM (highest dose often 9.22 µM), for inactives: top-dose activation, negative = inhibition, usual class: activators; also: % of control where 0% means no effect; nearly all actives have a fitted effect of over 60% in size
#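 Quantitative HTS format; Huh7 Rab9-luciferase reporter cells (1500/well) receive compound 2 h post-plating, incubate 24 h at 37 °C, then get luciferase reagent for 10 min before luminescence reading.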
# Numbers without * were called inactive; u = inconclusive; x = no result shown; [ ] = dose if it differs, or a comment. Calls follow the shape of the dose curve; as a rule, active = well fitted curve in the direction sought with a large enough effect; inconclusive = small, poorly fitted or top-dose-only effect, or another doubt; inactive = no such curve, though single readings can be large; an effect the other way counts as inactive or inconclusive. Potency is read from the fitted curve at half-maximal effect.
SMILES,FLuc modulator,ELG1 genotoxic,SMN2 splice up,NPC1 prom act,ELG1 DNA repair,Rab9 promoter act
Cc1ccccc1OCC(=O)Nc1c(C)ccc2nsnc12,-1%,x,-14%,x,x,x
Cc1ccc(NC(=O)Cn2c(=O)nc(-c3ccccc3F)c3cc(Cl)ccc32)c(Br)c1,4%,x,3%,x,x,x
O=[N+]([O-])c1ccccc1N/N=C\c1ccccc1F,u,5.8µM*,x,u,u,2.8µM*
O=C(Nc1nc(-c2cc(F)ccc2F)cs1)c1ccccn1,u,2%,-4%,14%,0%,27%
CC(=O)c1cccc(NC(=O)C(C)OC(=O)c2cccc(S(=O)(=O)N3CCN(C)CC3)c2)c1 (stereo not drawn),-3%,0%,x,-7%,0%,1%
CCOc1ccc(C(=O)N/N=C/c2ccc(-c3ccc(S(=O)(=O)Nc4ncccn4)cc3)o2)cc1,19µM*,5%,13%,8%,11%,-1%
COC(=O)COc1ccc2cc(-c3ccc(OC)cc3)c(=O)oc2c1,u,4%,x,-3%,0%,0%
Cc1nc(NC(=O)c2ccccc2)sc1-c1csc(Nc2ccc(Cl)cc2)n1,8.5µM*,1%,-29%,-5%,u,-6%
C/C(=N\Nc1cc(N2CCOCC2)ncn1)c1ccc(O)cc1,19µM*,9%,x,0%,21%,3%
Cc1ccnc(Nc2nc(-c3ccc(F)cc3)cs2)c1,0.85µM*,u,x,1.8µM*,u,2.5µM*
COc1ccc(N=c2sc3ccccc3n2C)cc1,6µM*,8.2µM*,u,2.5µM*,u,2.2µM*
Cc1ccc(OCC(=O)N2CCN(C(=O)c3cccs3)CC2)cc1,2%[2.3 µM],-2%,-4%,-3%,-9%,0%
CC(C)(C)c1ccc(C(=O)CCCN2CCC(OC(c3ccccc3)c3ccccc3)CC2)cc1,x,x,x,-42%[46.1 µM],x,-42%[46.1 µM]
COc1cccc(N(C(=O)c2sc(C)nc2C)C(C(=O)NCC2CCCO2)c2ccccc2)c1 (stereo not drawn),0%,-11%,x,-5%,1%,-1%
COc1ccc(OC)c(CC2C(=O)Nc3ccc(Br)cc32)c1 (stereo not drawn),-6%,x,x,x,x,x
C(=N\Nc1nc2ccccc2s1)/c1cccs1,0.85µM*,u,7.1µM*,u,u,1.3µM*
Cc1ccc(NC(=O)c2ccc3c(c2)N(CC(=O)N2CCCCC2)C(=O)C(C)(C)O3)cc1,1%,-2%,28%,-2%,13µM*,0%
Cc1ccc(S(=O)(=O)N2CCc3nc(COc4ccccc4)c4c(c3C2)CO[C@@H](C)C4)cc1,x,x,4%[9.22 µM],x,x,x
Cc1cc2nc(CSc3ccc(Cl)cc3)cc(=O)n2[nH]1,17µM*,-6%,12%,-2%,u,-3%
O=c1c2cc3c(cc2nc2sc(Nc4ccccc4)nn12)OCO3,3µM*,x,16%,x,x,x
CCCCn1cnc2c(sc3nc4c(cc32)CSC(C)(C)C4)c1=O,1.1µM*,u,4µM*,0.63µM*,u,1.1µM*
Cc1onc(-c2ccccc2)c1C(=O)NC(=S)NNC(=O)c1ccncc1,0%,-1%,6%,0%,0%,-5%
COC(=O)c1cccc(NC(=O)c2onc3c2CCCC3)c1,0.85µM*,0.82µM*,0.79µM*,0.4µM*,u,0.32µM*
O=C(CC(C(=O)O)c1cccc(Cl)c1)c1ccccc1 (stereo not drawn),2%,-1%,x,0%,1%,-11%
CCOc1ccc(CCNC(=O)CN2C(=O)c3cccnc3Oc3ccc(Cl)cc32)cc1,-12%,-1%[9.26 µM],x,-4%,u,3%
O=S(=O)(Nc1cccc(-c2ccc(N3CCOCC3)nn2)c1)c1ccccc1C(F)(F)F,7.6µM*,x,x,x,x,x
O=[N+]([O-])c1cccc(N/N=C/c2cccc(O)c2O)c1,15µM*,u,u,-17%,u,2%
